HSF-1 act – increases HSF-1 driven luciferase reporter signal; NIH3T3-HGL HSF-1 luciferase reporter, MG132, 8 h; 100% = twice DMSO control signal; activation, % at 9 µM; actives 1.7% (n = 300,000);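 active = mean replicate activation of at least 50% with a set share of replicates each reaching 50%; inconclusive = only one of those two conditions met; inactive = mean below 50% and too few replicates reaching it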
esBAF inh – inhibitors of esBAF chromatin remodeling in mouse ES cells; reporter increase, % at 12.5 µM; AID 602393; Bmi1-luciferase knock-in reporter, 24 h; 100% = twice the neutral-well signal; actives 2% (n = 350,000); in the data active = activation above about 40%; inconclusive = no clear call, values can overlap the other calls;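 note: a rise in the Bmi1 reporter signal indicates esBAF inhibition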
MITF TRPM1 HTS – MITF TRPM1 promoter activation in melanoma cells; activation, % at 12.5 µM; actives 0.75% (n = 300,000); SK-MEL-5 TRPM1-promoter luciferase, 24 h; % of positive control, neutral wells = 0;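 active = mean activation of at least 80% with every replicate also reaching 80%; inconclusive = mean reaches 80% but some replicate falls short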
HSF1 inhib – HSF1 inhibition; AID 2098; activity change, negative = inhibition, % at 7.5 µM (by protocol); NIH3T3-HGL HSE-luciferase, MG132-induced, luminescence 8 h; stronger effect = lower value; actives 0.77% (n = 300,000);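 active = more than half of replicate wells show activity change below -50%, luminescence cut by over half; inconclusive = some wells, but at most half, below -50%; inactive = no replicate well below -50%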;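 note: luciferase reports HSF-1 transcriptional activity via heat shock element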
SMARCA2 activ – increases SMARCA2 function in MMTV reporter cells | MG213 cells, MMTV-luciferase reporter, dexamethasone, overnight | activation, % at 9.1 µM | actives 1% (n = 370,000) | AID 652017; in the data active = activation above about 7.8%
Wnt act – Wnt/beta-catenin pathway activation; Wnt/beta-catenin reporter cell assay, activator, plate reader; activation, % at 9.35 µM; actives 1.2% (n = 300,000); AID 743398; in the data active = activation above about 30%, passing the limit was not always enough; inconclusive = no clear call, values can overlap the other calls
Numbers stand for hits; – = inactive; ? = inconclusive; · = not tested or not shown. The list is not random: actives were taken first. Their share in the collection is about 4.3%.

SMILES | HSF-1 act | esBAF inh | MITF TRPM1 HTS | HSF1 inhib | SMARCA2 activ | Wnt act
CCCCN(C=O)c1c(CC)nc2c(OCC(=O)c3ccc(F)cc3)cccn12 | · | – | · | · | 7.9 | –
O=C(NCCN1C(=O)S/C(=C\c2ccccc2Cl)C1=O)C1=COCCO1 | – | · | – | – | – | –
CCCNC(=O)C[C@H]1C[C@H]2c3cc(NC(=O)COC)ccc3O[C@H]2[C@@H](CO)O1 | · | – | · | · | · | ·
CNC(=O)C[C@H]1CC[C@@H]2[C@H](COc3ccc(NC(=O)c4cccs4)cc3C(=O)N2C)O1 | · | – | · | · | · | ·
C[C@@H]1CN([C@H](C)CO)C(=O)c2cc(C#CC3(O)CCCC3)cnc2O[C@H]1CN(C)C(=O)Cc1cccnc1 | · | – | · | · | · | ·
CNS(=O)(=O)c1ccc(NC(=O)c2csc(C)c2)cc1 | – | · | – | – | – | –
CO[C@@H]1CN(C)C(=O)c2ccc(NC(=O)C3CCOCC3)cc2OC[C@H](C)N(C(C)=O)C[C@@H]1C | · | – | · | · | · | ·
CC(=O)Oc1cccc(C(=O)Nc2ccc3c(c2)C(=O)N(CC2CCCO2)C3=O)c1 (centres undefined) | 72 | – | – | – | – | –
Cc1noc(C)c1C(=O)Nc1sccc1C(N)=O | · | – | – | · | 7.9 | –
Cc1ccc(N=Nc2ccc(O)cc2)c(Br)c1 | 61 | – | · | – | – | –
CCC(CC)C(=O)Nc1ccc(C(=O)c2ccccc2)cc1 | – | · | – | – | – | ·
O=C(C[C@H]1C[C@@H]2c3cc(NC(=O)CC4CC4)ccc3O[C@@H]2[C@@H](CO)O1)NCc1ccccn1 | · | – | · | · | · | ·
CN1CCN(Cc2c(O)ccc3cc(Br)ccc23)CC1 | 134 | · | · | – | – | –
O=C(Nc1nnc(CCc2ccccc2)s1)c1cccs1 | – | 46 | – | – | – | ·
c1ccc(CCc2ccncc2)cc1 | 56 | – | – | – | – | –
C[C@@H]1CCCCO[C@H](CN(C)S(=O)(=O)c2ccccc2)[C@H](C)CN([C@@H](C)CO)C(=O)c2cc(NS(=O)(=O)c3ccc(Cl)cc3)ccc2O1 | · | – | · | · | · | ·
CCOC(=O)c1[nH]c(C)c(C(=O)NCCC2=CCCCC2)c1C | 61 | ? | – | – | – | ·
O=C(C1=C(c2ccccc2)C(=O)c2ccccc2C1=O)c1ccccc1 | 81.5 | · | – | – | – | –
COc1ccc(N2Cc3ccccc3C2=NC(=O)c2cncc(Br)c2)cc1 | · | · | – | · | – | –
C/C(=N\NC(=O)c1cc2ccccc2cc1O)c1ccc(C)o1 | – | – | – | – | – | –
Cc1ccc(NC(=O)C2CCN(S(=O)(=O)c3ccc4ccccc4c3)CC2)nc1 | · | 58 | – | · | – | –
Cc1nn(-c2nc3ccccc3s2)c(N)c1-c1ccccc1 | – | 95 | ? | – | – | ?
Cc1nc2c(ncn2-c2ccccc2)c(=O)n1NC(=O)CN1CCOCC1 | – | · | – | -57 | – | –
OC(c1ccccc1)c1ncc(-c2ccccc2F)[nH]1 (centres undefined) | · | 62.1 | · | · | – | –
Cc1ccc(C(=O)/C=C/c2cc(Br)cc(Br)c2O)o1 | 89.3 | – | – | – | – | –
SMILES | HSF-1 act | esBAF inh | MITF TRPM1 HTS | HSF1 inhib | SMARCA2 activ | Wnt act
O=C(Nc1ccccn1)c1ccc(C(=O)Nc2ccccn2)cc1 | – | – | · | – | · | ·
C[C@H]1CN([C@@H](C)CO)C(=O)c2cc(C#CC3CCCCC3)cnc2O[C@@H]1CN(C)S(=O)(=O)c1ccc(F)cc1 | · | – | · | · | · | ·
O=C(c1ccccc1)c1ccccn1 | – | · | – | – | – | –
C/C(CC(=O)Nc1ccc2ccccc2c1)=N\NC(=O)c1ccc(O)c(O)c1 | 55 | · | – | – | – | –
O=C(c1ccccc1F)N1C[C@@H]2[C@H](c3ccccc31)[C@H](CO)N2C(=O)c1ccc(F)cc1 | · | – | · | · | · | ·
Cc1ccc2[nH]c(=O)c(CN(Cc3cccs3)Cc3nnnn3Cc3ccccc3)cc2c1 | 70.8 | – | – | – | – | –
COc1cc(/C=N/NC(=O)c2cc(-c3ccco3)nc3ccccc23)cc(OC)c1O | – | · | – | – | – | –
C[C@@H]1CN([C@@H](C)CO)C(=O)c2cc(/C=C/c3ccccc3)cnc2O[C@@H]1CN(C)C(=O)c1ccc2c(c1)OCO2 | · | – | · | · | · | ·
O=C(NCC[C@@H]1CC[C@H](NC(=O)c2ccccc2F)[C@H](CO)O1)c1cnccn1 | · | – | · | · | · | ·
CCc1ccc(NC(=O)CSc2nncn2-c2cccnc2)cc1 | – | ? | 93.8 | – | – | –
CC(C)N(C(=O)CSc1nnnn1-c1ccc2c(c1)OCO2)C(C)C | – | · | – | – | – | –
CN1C(=O)c2cc(NC(=O)C3CC3)ccc2OC[C@@H]2O[C@@H](CC(=O)NC3CCC3)CC[C@H]21 | · | – | · | · | · | ·
C[C@H](NC(=O)C[C@H]1CC[C@H]2[C@@H](COC[C@H](O)CN2C(=O)Nc2ccccc2)O1)c1ccccc1 | · | – | · | · | · | ·
Cc1ccc(C(=O)CSc2cc(C)[nH]c(=O)n2)cc1 | – | – | – | – | – | –
CC(C)CC#Cc1ccc2c(c1)O[C@H](CN(C)Cc1ccncc1)[C@@H](C)CN([C@@H](C)CO)S2(=O)=O | · | – | · | · | · | ·
COc1ccc(C(CC(=O)c2ccc(C)cc2)C(C#N)C#N)cc1OC (centres undefined) | 73.0 | · | – | – | – | ·
Cc1ccc2c(COC(=O)c3ccccc3Br)cc(=O)oc2c1 | 88.0 | 53.7 | 118.0 | – | – | –
COc1ccc(CN(C)C[C@H]2OCCCC[C@@H](C)Oc3ccc(NC(=O)Nc4cccc5ccccc45)cc3C(=O)N([C@@H](C)CO)C[C@@H]2C)cc1 | · | – | · | · | · | ·
CON(C)C(=O)/C=C/c1ccc([B-](F)(F)F)cc1 | · | 47 | – | · | – | –
C[C@H]1CN([C@@H](C)CO)C(=O)c2cccc(NC(=O)c3ccncc3)c2O[C@H]1CN(C)Cc1ccccc1 | · | – | · | · | · | ·
